The text below walks through data of PubChem BioAssay (Tox21).

A number with no mark means an inactive call. Results filed as inconclusive are left out. Calls of active or inactive are those of the source. Unless noted, calls come from the whole dose curve; as a rule, active = well fitted curve in the direction sought with a large enough effect in the repeat runs; inconclusive = weak or mixed curves; inactive = no such curve, though single readings can be large; an effect the other way counts as inactive or inconclusive.

The target in experiment [1] is Estrogen receptor (Homo sapiens) (UniProt P03372). The experiment in a line: qHTS assay to identify small molecule agonists of the estrogen receptor alpha (ER-alpha) signaling pathway in the presence of an antagonist (AID 1259383; calls by dose curve; note: top concentration of the series differs between compounds; nearly all actives have a fitted effect of over 15% in size). In a few lines:
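Luminescent ERE-luciferase reporter, VM7Luc4E2 cells (endogenous ER-alpha); 10.0nM ICI-182,780 final; 15-point compound titration; 22hr at 37C; ONE-Glo, 30min RT.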
A general note: qHTS replaces the single test concentration by a dilution series.

Experiment [2] can be described thus: qHTS assay to identify small molecule agonists or antagonists of the thyroid stimulating hormone receptor (TSHR) signaling pathway - wild type cell line counter screen (AID 1259384; calls by dose curve). The essentials: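 Wild-type Hek293 cells, 800/well, 18 h at 37C, then compound with Ro20-1724 for 30 min RT. cAMP by HTRF (cAMP-d2/anti-cAMP cryptate), 1 h RT, fluorescence read. 15 concentrations, triplicates.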

Experiment [3] is described as follows: qHTS assay to identify small molecule agonists of the estrogen receptor alpha (ER-alpha) signaling pathway in the presence of an antagonist - cell viability counter screen (AID 1259386). For activity change, negative = cytotoxicity: series mostly up to about 92 µM.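 Note: cells exposed to compounds for 22 h at 37 °C before the viability read; nearly all actives have a fitted effect of over 30% in size.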 Note: potency is the fitted concentration of half-maximal effect. In a few lines:
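Using estrogen-depleted VM7Luc4E2 cells, the 15-concentration compound series was applied together with 10.0nM ICI-182,780 and incubated 22hr at 37C/5% CO2. Cell viability was then scored by CellTiter-Fluor.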

The nature of experiment [4]: qHTS assay to identify small molecule antagonists of the TGF-beta/Smad signaling pathway - cell viability counter screen (AID 1346824). Note: nearly all actives have a fitted effect of over 50% in size. The essentials: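 SBE-bla HEK 293T cells, incubated overnight, then compound plus 0.25 ng/mL TGF-beta1 (stock added) for 5 hr at 37 C. Viability was read in the same wells by CellTiter-Glo luminescence after 30 min at room temperature.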

Experiment [5] is described as follows: qHTS assay to identify small molecule agonists of the TGF-beta/Smad signaling pathway - cell viability counter screen (AID 1346829). Note: top concentration of the series differs between compounds; nearly all actives have a fitted effect of over 45% in size. The essentials:
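Luminescence from CellTiter-Glo, read after a 30 min room-temperature incubation, gives cell viability of SBE-bla HEK 293T cells treated 5 hr with compounds at 37 C.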

Experiment [6] is described as follows: qHTS assay to identify small molecule agonists of the TGF-beta/Smad signaling pathway (AID 1346859; active = well fitted activation curve with a large enough effect in the signal ratio in the repeat runs, not every such curve was filed as active; the % refers to the signal ratio; note: series mostly up to about 77 µM). In a few lines: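 Fluorescence (ex 405 nm; em 460 and 530 nm) was read 2 h after LiveBLAzer FRET substrate at RT. The preceding compound treatment of overnight-plated SBE-bla HEK293T cells lasted 5 h at 37 C.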
Experiment [7] concerns the target Thyrotropin-releasing hormone receptor (Homo sapiens) (UniProt P34981). The experiment in a line: qHTS assay to identify small molecule antagonists of the thyrotropin-releasing hormone receptor (TRHR) signaling pathway (AID 1346877; active = well fitted inhibition curve with a large enough effect in the repeat runs, not every such curve was filed as active; note: series mostly up to about 51 µM). The essentials: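 Calcium signal in dye-loaded TRHR/HEK293 cells; compounds added 5 min before TRH (1 nM final); fluorescence monitored 3 min at 1 s steps.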

Experiment [8] has the same target. The experiment in a line: qHTS assay to identify small molecule agonists of the thyrotropin-releasing hormone receptor (TRHR) signaling pathway (AID 1346891; calls by dose curve; note: series mostly up to about 58 µM). The essentials: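 Agonist-mode intracellular calcium readout: kinetic fluorescence over 3 min at 1 s intervals after compound addition to TRHR-HEK293 cells (18 h seeded, 2 h dye-loaded at 37 C). Fifteen concentrations, triplicates.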

Experiment [9] in a line: Caspase-3/7 induction in HepG2 cells by small molecules, qHTS assay (AID 1346978). Note: nearly all actives have a fitted effect of over 15% in size. The essentials:
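Wild-type HepG2 cells, 2,000/well, settled 5 hr at 37 C and 5% CO2, then compound-treated for 17 hr; caspase-3/7 activity read by luminescent Caspase-Glo 3/7 after 30 min at room temperature.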

The nature of experiment [10]: Caspase-3/7 induction in HepG2 cells by small molecules, qHTS cell viability counter screen (AID 1346981). Note: series mostly up to about 92 µM; nearly all actives have a fitted effect of over 30% in size. In a few lines: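 After a 5-hr attachment period at 37 C and 5% CO2, wild-type HepG2 cells received compounds in DMSO. Sixteen hours later CellTiter-Fluor was dispensed and the fluorescent signal quantified after a further hour.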
Experiment [11] addresses Nuclear receptor subfamily 1 group I member 2 (Homo sapiens) (UniProt O75469). As to the kind of experiment: Human pregnane X receptor (PXR) small molecule agonists, qHTS assay (AID 1346982). Note: nearly all actives have a fitted effect of over 35% in size. Note: potency is the fitted concentration of half-maximal effect. The essentials:
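Tox21 qHTS; PXR-Luc HepG2; compounds pinned from DMSO; 24 hr, 37 C; ONE-Glo luciferase detection, 30 min room temperature.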

The target in experiment [12] is Thyrotropin receptor (Homo sapiens) (UniProt P16473). The experiment in a line: qHTS assay to identify small molecule antagonists of the thyroid stimulating hormone receptor (TSHR) signaling pathway (AID 1259385; calls by dose curve; note: nearly all actives have a fitted effect of over 20% in size; note: potency is the fitted concentration of half-maximal effect). In a few lines: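 TSHR-HEK293 cells (800/well) plated 18 h, then compounds with Ro20-1724 and TSH at 1.5 ng/mL final, 30 min at room temperature. cAMP quantified by HTRF (cAMP-d2/anti-cAMP-cryptate, 1 h); 15 concentrations in triplicate.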
Sequence of Thyrotropin receptor (Homo sapiens) (P16473 whole entry, looked up): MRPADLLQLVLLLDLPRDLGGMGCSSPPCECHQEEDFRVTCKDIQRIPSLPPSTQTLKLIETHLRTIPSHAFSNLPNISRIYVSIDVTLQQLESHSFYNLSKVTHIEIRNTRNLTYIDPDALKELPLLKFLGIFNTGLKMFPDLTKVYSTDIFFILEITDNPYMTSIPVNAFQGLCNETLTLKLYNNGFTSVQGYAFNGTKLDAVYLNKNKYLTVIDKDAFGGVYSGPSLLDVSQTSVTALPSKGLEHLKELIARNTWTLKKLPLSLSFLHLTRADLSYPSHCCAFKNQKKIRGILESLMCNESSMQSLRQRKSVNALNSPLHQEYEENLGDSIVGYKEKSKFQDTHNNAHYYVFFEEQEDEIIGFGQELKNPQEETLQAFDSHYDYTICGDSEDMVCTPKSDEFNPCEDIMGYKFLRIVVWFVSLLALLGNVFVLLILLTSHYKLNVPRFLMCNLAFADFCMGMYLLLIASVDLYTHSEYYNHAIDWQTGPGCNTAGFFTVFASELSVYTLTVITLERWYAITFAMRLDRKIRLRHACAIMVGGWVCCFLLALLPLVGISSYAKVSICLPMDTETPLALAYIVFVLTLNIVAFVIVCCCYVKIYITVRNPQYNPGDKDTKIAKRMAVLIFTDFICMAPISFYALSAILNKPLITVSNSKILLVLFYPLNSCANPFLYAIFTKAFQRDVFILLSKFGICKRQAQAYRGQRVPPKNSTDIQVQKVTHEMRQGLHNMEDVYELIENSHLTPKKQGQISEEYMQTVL

Experiment [13] is described as follows: Human pregnane X receptor (PXR) small molecule agonists, qHTS cell viability counter screen (AID 1346977). Note: nearly all actives have a fitted effect of over 50% in size. Note: potency is the fitted concentration of half-maximal effect. The essentials: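 Same-well viability read: CellTiter-Fluor added after 23 hr compound exposure, fluorescence measured 1 hr later. Cells were PXR-Luc HepG2 seeded at 2,000/well in 5% charcoal-stripped FBS medium, rested 5 hr before dosing at 37 C.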

Experiment [14] can be described thus: Caspase-3/7 induction in CHO-K1 cells by small molecules, qHTS cell viability counter screen (AID 1346979). Note: nearly all actives have a fitted effect of over 35% in size. Note: potency is the fitted concentration of half-maximal effect. The essentials:
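Cytotoxicity counter screen: CellTiter-Fluor added to compound-treated wild-type CHO-K1 cells at 16 h (37C, 5% CO2), fluorescence measured 1 h later; same wells as caspase-3/7 measurement.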

A short description of experiment [15]: Caspase-3/7 induction in CHO-K1 cells by small molecules, qHTS assay (AID 1346980). Note: nearly all actives have a fitted effect of over 15% in size. In a few lines:
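Wild-type CHO-K1 cells exposed to compounds for 17hr at 37 C, 5% CO2. Caspase-3/7 activity then measured by Caspase-Glo 3/7 luminescence after 30min at room temperature.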

Experiment [16] addresses Progesterone receptor (Homo sapiens) (UniProt P06401). As to the kind of experiment: qHTS assay to identify small molecule agonists of the progesterone receptor (PR) signaling pathway (AID 1346784; calls by dose curve; note: nearly all actives have a fitted effect of over 30% in size). In a few lines: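 Agonist qHTS: compounds pinned onto 3,000 PR-UAS-bla HEK 293T cells per well in charcoal-stripped serum medium, 16hr at 37C, then beta-lactamase activity measured by LiveBLAzer FRET fluorescence after 2 hours at room temperature.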

For experiment [17] the target is unchanged. The experiment in a line: qHTS assay to identify small molecule antagonists of the progesterone receptor (PR) signaling pathway (AID 1346795; active = well fitted inhibition curve with a large enough effect in the signal ratio in the repeat runs, not every such curve was filed as active; the % refers to the signal ratio). In a few lines: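 Antagonist mode with agonist R5020 at 1 nM final and 16 hr incubation at 37C. Reporter was beta-lactamase driven by UAS in HEK293T (PR-UAS-bla), 2% charcoal-stripped serum; signal from LiveBLAzer FRET substrate, 2 hr at room temperature.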

Experiment [18] can be described thus: qHTS assay to identify small molecule antagonists of the progesterone receptor (PR) signaling pathway - cell viability counter screen (AID 1346798). Note: series mostly up to about 92 µM; nearly all actives have a fitted effect of over 50% in size. The essentials:
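Cytotoxicity read as CellTiter-Glo luminescence (30 min, room temperature) in the same wells as the beta-lactamase readout. HEK293T PR-UAS-bla cells in charcoal-stripped 2% FBS received compound and R5020, then 16 h at 37C, 5% CO2.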

The nature of experiment [19]: qHTS assay to identify small molecule agonists of the progesterone receptor (PR) signaling pathway - cell viability counter screen (AID 1346799; calls by dose curve; note: nearly all actives have a fitted effect of over 45% in size). The essentials: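 Cytotoxicity measured by CellTiter-Glo luminescence (30 min, RT) in the same wells as the PR beta-lactamase agonist read. Those HEK293T cells had 16 h compound treatment at 37 C in 2% charcoal-stripped FBS medium.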
% is set by controls: 0 for no effect and ±100 for the full control effect.

Sequence of Progesterone receptor (Homo sapiens) (P06401 whole entry, looked up): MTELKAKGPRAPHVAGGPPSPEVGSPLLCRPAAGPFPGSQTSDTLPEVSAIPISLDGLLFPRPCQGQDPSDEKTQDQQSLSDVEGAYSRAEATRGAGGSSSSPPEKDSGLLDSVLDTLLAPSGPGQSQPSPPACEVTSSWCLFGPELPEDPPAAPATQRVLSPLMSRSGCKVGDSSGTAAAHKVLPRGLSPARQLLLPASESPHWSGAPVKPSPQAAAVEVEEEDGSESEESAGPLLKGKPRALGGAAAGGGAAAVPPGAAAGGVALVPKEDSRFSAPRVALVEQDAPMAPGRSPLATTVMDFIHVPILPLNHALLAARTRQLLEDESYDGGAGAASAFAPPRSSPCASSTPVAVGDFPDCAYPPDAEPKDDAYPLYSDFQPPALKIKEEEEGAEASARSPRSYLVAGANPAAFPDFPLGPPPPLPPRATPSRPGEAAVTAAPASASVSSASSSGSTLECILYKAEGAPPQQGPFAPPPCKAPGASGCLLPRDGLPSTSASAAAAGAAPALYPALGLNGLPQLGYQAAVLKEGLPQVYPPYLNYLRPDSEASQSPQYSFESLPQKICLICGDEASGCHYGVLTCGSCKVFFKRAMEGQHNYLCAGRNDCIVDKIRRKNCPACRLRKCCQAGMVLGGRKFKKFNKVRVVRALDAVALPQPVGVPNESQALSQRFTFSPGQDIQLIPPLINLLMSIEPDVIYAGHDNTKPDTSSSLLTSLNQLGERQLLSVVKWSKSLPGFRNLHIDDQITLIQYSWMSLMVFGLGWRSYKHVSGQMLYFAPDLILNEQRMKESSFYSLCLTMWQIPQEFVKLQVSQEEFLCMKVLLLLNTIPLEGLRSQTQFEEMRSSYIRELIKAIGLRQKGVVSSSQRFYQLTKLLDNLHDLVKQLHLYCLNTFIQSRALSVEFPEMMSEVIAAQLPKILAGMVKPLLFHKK
Sequence of Thyrotropin-releasing hormone receptor (Homo sapiens) (P34981 whole entry, looked up): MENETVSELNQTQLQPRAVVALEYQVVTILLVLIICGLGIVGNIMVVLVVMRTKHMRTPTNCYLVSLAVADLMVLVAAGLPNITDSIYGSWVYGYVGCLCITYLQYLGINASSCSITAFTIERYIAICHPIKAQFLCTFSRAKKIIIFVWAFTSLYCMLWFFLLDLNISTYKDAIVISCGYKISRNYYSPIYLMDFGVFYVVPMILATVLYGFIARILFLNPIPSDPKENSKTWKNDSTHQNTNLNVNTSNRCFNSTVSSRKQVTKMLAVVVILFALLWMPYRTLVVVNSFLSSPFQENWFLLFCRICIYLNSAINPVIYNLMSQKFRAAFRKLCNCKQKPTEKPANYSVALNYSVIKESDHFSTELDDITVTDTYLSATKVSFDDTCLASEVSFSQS
Sequence of Estrogen receptor (Homo sapiens) (P03372 whole entry, looked up): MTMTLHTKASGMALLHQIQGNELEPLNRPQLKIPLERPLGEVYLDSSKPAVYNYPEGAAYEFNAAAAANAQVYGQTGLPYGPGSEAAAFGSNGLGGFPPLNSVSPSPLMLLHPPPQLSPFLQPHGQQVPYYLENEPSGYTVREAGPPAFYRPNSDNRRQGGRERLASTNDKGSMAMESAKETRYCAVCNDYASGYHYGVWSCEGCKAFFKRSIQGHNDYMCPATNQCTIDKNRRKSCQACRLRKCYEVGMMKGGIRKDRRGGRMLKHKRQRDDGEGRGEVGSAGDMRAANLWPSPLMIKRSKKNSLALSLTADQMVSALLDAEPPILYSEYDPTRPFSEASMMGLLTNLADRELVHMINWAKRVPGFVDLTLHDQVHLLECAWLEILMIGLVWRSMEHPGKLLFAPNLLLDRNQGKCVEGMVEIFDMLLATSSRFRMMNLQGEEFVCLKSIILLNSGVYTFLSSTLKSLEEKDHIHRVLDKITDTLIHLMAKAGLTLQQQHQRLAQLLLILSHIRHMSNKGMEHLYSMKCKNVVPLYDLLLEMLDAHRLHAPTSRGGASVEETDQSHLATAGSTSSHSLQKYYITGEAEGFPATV
Sequence of Nuclear receptor subfamily 1 group I member 2 (Homo sapiens) (O75469 whole entry, looked up): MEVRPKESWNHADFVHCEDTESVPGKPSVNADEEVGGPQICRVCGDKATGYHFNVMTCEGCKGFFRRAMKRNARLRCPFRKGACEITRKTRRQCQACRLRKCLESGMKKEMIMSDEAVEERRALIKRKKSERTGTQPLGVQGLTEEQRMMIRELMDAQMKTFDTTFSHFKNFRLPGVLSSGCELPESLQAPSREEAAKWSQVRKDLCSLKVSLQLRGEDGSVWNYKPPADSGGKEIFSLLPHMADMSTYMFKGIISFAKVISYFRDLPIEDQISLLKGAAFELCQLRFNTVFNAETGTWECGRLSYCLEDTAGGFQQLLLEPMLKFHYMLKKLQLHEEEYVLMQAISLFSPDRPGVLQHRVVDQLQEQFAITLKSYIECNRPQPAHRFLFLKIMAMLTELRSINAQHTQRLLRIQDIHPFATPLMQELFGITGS

Turning to `c1ccc(-c2ccccc2-c2ccccc2)cc1`, the Potency result in experiment [1], in experiment [2], in experiment [3], in experiment [4], in experiment [5] and in [7] was “inactive” throughout. Besides, the Potency result in [8], in experiment [9] and in experiment [10] was “inactive” in each case. Moreover, in [6], the result was inactive. In addition, the Potency in experiment [11] is 61.1 µM (active).
Regarding `CCCCCCCCCCCCCCCCCCNC(=O)OC1CCN(C(=O)OC[C@H](COC(=O)N(Cc2cccc[n+]2CC)C(=O)c2ccccc2OC)OC)CC1`, the Potency result in [1], in experiment [2], in [7], in experiment [8], in experiment [9] and in experiment [15] was “inactive” throughout. Also, the Potency result in experiment [11] is “inactive”. Also, the Potency is 29.8 µM (active) in experiment [12], 26.6 µM (active) in experiment [3], 26.6 µM (active) in experiment [13] and 29.8 µM (active) in [14].
Regarding `CCCCCCCCCCCCS(=O)(=O)Cl`, in [2], the cAMP activity change was 2.12% [at 18.9 µM, stronger effect = higher value]. Further, the activity change, negative = inhibition was -1.01% [at 19 µM] in [12] and -1.09% [at 18.9 µM] in experiment [17]. Besides, the activity change, negative = cytotoxicity in [3] was -0.178% [at 19 µM]; in experiment [18] it was -16% [at 18.9 µM]; in [19], -21.2% [at 19 µM]; in [5], 19.7% [at 15.8 µM]; in experiment [13], 2.87% [at 19 µM]; in experiment [14], 5.87% [at 19 µM]. Also, the values for the activation in [16], in experiment [6] and in [8] were -0.481% [at 19 µM], 8.04% [at 15.8 µM] and 0.0016% [at 11.8 µM], respectively. Besides, the viability change, negative = cytotoxic in experiment [4] was -0.792% [at 15.8 µM]. Further, the caspase activation in experiment [9] was -0.157% [at 19 µM]. For the same compound, in [15], the caspase-3/7 activation was -1.07% [at 19 µM].
For `O=C1Cc2ccccc2C1`, the Potency entry in [18], in [7] and in [15] was “inactive” each time.
With `c1ccc2occc2c1`, the Potency entry in [1], in [2], in experiment [12], in [3], in experiment [4] and in experiment [5] was “inactive” each time. For the same compound, the Potency entry in experiment [7], in [8], in experiment [13], in experiment [9], in experiment [14] and in experiment [15] was “inactive” throughout. Moreover, the Potency entry in experiment [10] is “inactive”. In addition, the outcome in experiment [16] and in experiment [6] was inactive.
With `CCCCCCCC1CCC(=O)O1` (stereo unspecified), the Potency entry in experiment [18] is “inactive”.
